# The source made the active and inactive calls. Unless noted, no rule for the calls is given here.
# Assays:
# [1] = system: Wnt5a (protein binding on small-molecule microarray); assay: small molecules binding Wnt5a protein – biophysical, small-molecule microarray, 635/667 nm fluorescence, primary screen (AID 1142); conditions: 635 nm fluorescence, higher = more signal;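 also: fluorescence read at 667 nm with signal to noise per printed feature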
# [2] = ATP-based viability of Huh7 replicon cells – cell-based, CellTiter-Glo luminescence, basal, 48 h, cytotoxicity control for HCV replication inhibitor project, primary screen (AID 1143); conditions: higher = more signal, called active from +8 up or from −8 down;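 also: Huh7 hepatoma cells carrying a hepatitis C replication reporter with no stimulus; test concentration not given here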
# [3] = Pseudomonas biofilm growth suppression – PAO1 strain, BacTiter-Glo luminescence, LB-PBS, primary screen (AID 1144); conditions: P. aeruginosa PAO1 biofilm, 12 h, higher = more signal
# [4] = basal CRE-LacZ reporter activity in PC12 – cell-based, unstimulated, primary screen (AID 1145); conditions: no forskolin, luminescence, 4.5 h, higher = more signal, called active from +8 up or from −8 down
# [5] = forskolin-driven CRE-LacZ activity in PC12 – cell-based, CRE-LacZ reporter, forskolin-stimulated, primary screen (AID 1146); conditions: luminescence, 4.5 h, higher = more signal, called active from +8 up or from −8 down;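 also: PC12 cells with 6xCRE LacZ reporter stimulated by forskolin 10 µM; beta-galactosidase reporter signal reflecting CREB driven transcription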
# [6] = molecular target: Streptavidin (Streptomyces avidinii) (UniProt P22629); assay: compounds binding control protein streptavidin – biophysical, small-molecule microarray, 635/667 nm fluorescence, artefact control for SMM compound annotation, primary screen (AID 1147); conditions: higher = more signal;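 also: signal reflects streptavidin binding to arrayed compounds as a control protein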
# Streptavidin (Streptomyces avidinii), sequence (P22629 whole entry, looked up): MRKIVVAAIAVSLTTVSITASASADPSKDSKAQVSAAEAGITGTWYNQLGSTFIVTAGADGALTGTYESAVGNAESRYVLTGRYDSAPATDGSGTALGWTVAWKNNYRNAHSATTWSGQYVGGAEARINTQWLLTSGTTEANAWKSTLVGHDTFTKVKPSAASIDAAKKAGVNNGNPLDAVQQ
# [7] = probe aInhba binding on compound microarray – biochemical, small-molecule microarray, 635/667 nm fluorescence, primary screen (AID 1148); conditions: higher = more signal;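 also: score merges 667nm spot fluorescence with signal-to-noise for antibody binding to printed compounds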
# Torsin-1A (Homo sapiens) [8] = molecular target: Torsin-1A (Homo sapiens) (UniProt O14656); assay: TOR1A wild-type binding on microarray – cell lysate, small-molecule microarray, lysate, 635/667 nm, primary screen (AID 1149); conditions: COS7 hTOR1A-WT lysate, 635 nm fluorescence, higher = more signal
# Torsin-1A (Homo sapiens), sequence (O14656 whole entry, looked up): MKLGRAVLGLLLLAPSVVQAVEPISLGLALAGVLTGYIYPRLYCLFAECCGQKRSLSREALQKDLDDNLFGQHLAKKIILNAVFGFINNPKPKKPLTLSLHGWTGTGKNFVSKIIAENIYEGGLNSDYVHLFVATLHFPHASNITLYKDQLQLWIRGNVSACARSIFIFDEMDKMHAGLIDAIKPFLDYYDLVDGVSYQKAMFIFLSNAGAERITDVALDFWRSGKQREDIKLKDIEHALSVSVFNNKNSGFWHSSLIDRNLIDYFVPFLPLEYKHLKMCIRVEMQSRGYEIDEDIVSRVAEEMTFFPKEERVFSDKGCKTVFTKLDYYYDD
# Torsin-1A (Homo sapiens) [9] = molecular target: Torsin-1A (Homo sapiens) (UniProt O14656); assay: torsin A mutant lysate binding on microarrays – cell lysate, small-molecule microarray, COS7 lysate, 635/667 nm fluorescence, primary screen (AID 1150); conditions: COS7 hTOR1A mutant lysate, 635 nm fluorescence, higher = more signal;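 also: score pools 667 nm emission and signal to noise measuring lysate protein binding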
# [10] = system: Sonic hedgehog protein (Shh); assay: Sonic hedgehog microarray binding compounds – biochemical, small-molecule microarray, 635/667 nm fluorescence, primary screen (AID 1151); conditions: 635 nm fluorescence, higher = more signal;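 also: Shh protein binding to compounds spotted on small-molecule microarray slides; score combines spot fluorescence intensity with signal-to-noise across triplicate slides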
Structure (SMILES),composite z-score [1],z-score [2],z-score [3],z-score [4],z-score [5],composite z-score [6],composite z-score [7],composite z-score (Torsin-1A (Homo sapiens) [8]),composite z-score (Torsin-1A (Homo sapiens) [9]),composite z-score [10]
COCCOC(=O)N1C(=O)[C@@]2(c3cc(C#CCC(C(=O)OC)C(=O)OC)ccc31)[C@H](C(=O)NC[C@H](O)c1ccccc1)[C@H]1C(=O)O[C@H](c3ccccc3)[C@H](c3ccccc3)N1[C@@H]2c1ccc(OCCO)cc1,-0.157,-1.01 (inactive),0.366 (inactive),0.895 (inactive),-0.102 (inactive),0.688,-0.0804,-0.012,0.367,1.69
NC(=O)[C@H]1[C@@H]2C(=O)O[C@@H](c3ccccc3)[C@@H](c3ccccc3)N2[C@@H](c2ccc(O)cc2)[C@]12C(=O)Nc1ccc(C#CC3=CCCCC3)cc12,-0.0856,-3.73 (inactive),0.363 (inactive),0.478 (inactive),0.731 (inactive),0.185,-0.128,0.509,0.721,1.19
O=C(O)[C@H]1C[C@H]2C(=O)N[C@@H](Cc3ccccc3)C(=O)N2[C@H]1c1cccc(OCCO)c1,0.223,-0.6 (inactive),0.28 (inactive),1.23 (inactive),-0.178 (inactive),0.105,0.0663,1.42,1.71,1.9
CC(C)C(CO)N1C(=O)[C@@H]2[C@H]3C(=O)OCC=C[C@H]3OC23C=CCN(C(C)(C)C)C(=O)[C@@H]13 (stereo not given in full),-0.682,-0.342 (inactive),0.947 (inactive),1.01 (inactive),0.412 (inactive),-0.633,-0.0762,-1.59,-0.934,0.54
COCCOC(=O)N1C(=O)[C@@]2(c3cc(C#CCNC(N)=O)ccc31)[C@H](c1ccc(O)cc1)N1[C@H](c3ccccc3)[C@H](c3ccccc3)OC(=O)[C@H]1[C@@H]2C(N)=O,-0.503,-0.522 (inactive),0.175 (inactive),0.224 (inactive),0.645 (inactive),-1.53,-0.331,-0.57,-0.934,-1.56
CC(CO)N1C(=O)[C@@H]2[C@H]3C(=O)OCC=C[C@H]3OC23C=CCN(c2ccc(Cl)cc2)C(=O)[C@@H]13 (stereo not given in full),-0.691,0.359 (inactive),2.78 (inactive),0.866 (inactive),0.154 (inactive),-2.13,-0.26,-2.73,-2.95,-0.721
NCCCCCNC(=O)[C@H]1C[C@H]2C(=O)N[C@@H](Cc3ccccc3)C(=O)N2[C@H]1c1ccc(O)cc1,0.234,0.169 (inactive),-0.0304 (inactive),0.0124 (inactive),-0.622 (inactive),1.13,0.641,0.756,0.842,0.313
C=C(CCCC)C(=O)CC[C@H](OC(=O)c1ccccc1-c1ccccc1C(=O)O)c1ccccc1OCCO,-0.131,-0.397 (inactive),-0.447 (inactive),5.04 (inactive),5.73 (inactive),-0.759,-0.179,1.03,0.221,2.07
C=CCNC(=O)[C@H]1[C@@H]2C(=O)O[C@@H](c3ccccc3)[C@@H](c3ccccc3)N2[C@@H](c2ccc(OCCO)cc2)[C@]12C(=O)Nc1ccc(C#CCNC(N)=O)cc12,0.314,-0.384 (inactive),-0.78 (inactive),0.559 (inactive),0.123 (inactive),0.756,0.0857,0.207,0.125,1.61
O=C1O[C@H](c2ccccc2)[C@H](c2ccccc2)N2[C@H]1[C@@H](C(=O)N1CCCCCCC1)[C@]1(C(=O)Nc3ccc(C#CC4(O)CCCCCC4)cc31)[C@H]2c1ccccc1OCCO,2.32,-3.52 (inactive),-0.41 (inactive),0.335 (inactive),-0.0926 (inactive),4.02,1.97,3.75,3.55,2.09
O=C1C2C=CC(C(O)c3ccc(I)cc3)N(Nc3ccccc3)C2C(=O)N1c1ccccc1 (stereo not given),0.478,-0.167 (inactive),-0.379 (inactive),-0.522 (inactive),0.32 (inactive),1.88,0.151,-0.087,0.36,0.0756

# Reference: PubChem BioAssay
